High-throughput results: PubChem BioAssay, National Center for Advancing Translational Sciences (NCATS)
HP1b binding inh: inhibitors of HP1-beta chromodomain binding to methylated histone tails. AID 540317. AlphaScreen HP1-beta / biotin-H3K9me3 peptide binding. 390,000 compounds, 0.56% hits. Potency, µM (titrated, usually from 114 µM), for the others: at the top dose activity change, negative = inhibition, usual class: inhibitors; further: nearly all actives have a fitted effect of over 70% in size
Target sequence (P83916 whole entry, looked up): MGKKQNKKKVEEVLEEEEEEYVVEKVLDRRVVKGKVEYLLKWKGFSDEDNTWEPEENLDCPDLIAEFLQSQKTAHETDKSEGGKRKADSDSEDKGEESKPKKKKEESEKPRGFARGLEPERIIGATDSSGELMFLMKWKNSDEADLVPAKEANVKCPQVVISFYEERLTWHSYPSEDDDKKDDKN
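AlphaScreen: HP1-beta (50 nM) preformed 30 min with biotin-H3(1-18)K9me3 peptide (50 nM) in PBS pH 7.4, 0.01% Tween-20. Compound added for 30 min at RT, then streptavidin donor/nickel chelate acceptor beads (10 ug/mL) for 30 min.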
PLK1 PBD block: PLK1 (human) polo-box domain binding inhibition. 360,000 compounds, 2.8% hits. Potency, µM, inactives show max response, negative = inhibition, hits mostly inhibitors. P53350. Plk1 PBD binding of FITC phosphopeptide, fluorescence polarization. AID 720504; further: series mostly up to about 57 µM; on the % scale 0 is the no-effect control and ±100 the full control effect; nearly all actives have a fitted effect of over 65% in size
BAZ2B inh: BAZ2B (human) inhibition | Q9UIF8 | AlphaScreen BAZ2B-H3K14Ac peptide displacement | Potency, µM (top dose mostly 114 µM), for the others: at the top dose activity change, negative = inhibition, actives largely listed as inhibitors | 360,000 compounds, 4.4% hits; further: on the % scale 0 is the no-effect control and ±100 the full control effect; nearly all actives have a fitted effect of over 60% in size
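BAZ2B (50 nM) with biotin-H3(5-23)K14Ac peptide (50 nM) in PBS pH 7.4, 0.01% Tween-20, preformed 30 min, then compound 30 min at room temperature; top concentration 110uM. AlphaScreen streptavidin donor/nickel chelate acceptor beads (10 ug/mL final), 20 min dark, signal read.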
G9a inh: G9a (human) methyltransferase inhibition; Q96KQ7; G9a H3K9 monomethylation, AlphaScreen, 2 h; Potency, µM (series often up to 102 µM), inactives show at the top dose activity, negative = inhibition, actives largely listed as inhibitors; 350,000 compounds, 8.8% hits; AID 504332; further: on the % scale 0 is the no-effect control and ±100 the full control effect; nearly all actives have a fitted effect of over 75% in size
Target sequence (Q96KQ7 913-1193 limits assumed): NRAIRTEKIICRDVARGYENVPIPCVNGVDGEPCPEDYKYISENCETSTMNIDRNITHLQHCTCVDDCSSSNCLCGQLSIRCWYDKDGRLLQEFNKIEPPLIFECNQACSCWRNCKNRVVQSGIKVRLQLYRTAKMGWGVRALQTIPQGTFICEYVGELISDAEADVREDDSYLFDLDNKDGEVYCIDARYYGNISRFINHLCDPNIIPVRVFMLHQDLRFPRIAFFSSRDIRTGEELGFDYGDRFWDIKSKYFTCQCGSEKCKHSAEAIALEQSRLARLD
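Enzyme 20 nM + cpd, 15 min RT; add b-H3K9 pep 500 nM / SAM 20 uM; 2 h RT; anti-H3K9me1 Ab 0.5 ug/mL + SA donor / anti-rabbit acceptor beads 20 ug/mL each, 10 min; AlphaScreen read.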
JMJD2A Tudor inh: JMJD2A Tudor domain (human) inhibition | O75164 | AID 504339 | 390,000 compounds, 4.4% hits | AlphaScreen JMJD2A-Tudor / H3K4me3 peptide binding | Potency, µM (highest dose often 114 µM), for inactives: at the top dose activity change, negative = inhibition, most hits filed as inhibitors; further: on the % scale 0 is the no-effect control and ±100 the full control effect; nearly all actives have a fitted effect of over 50% in size
Sfp inh: inhibitors of Bacillus subtilis Sfp phosphopantetheinyl transferase; Q9F4F7; Biochemical Sfp PPTase activity, qHTS; Potency, µM, without a hit: largest response in the series, negative = inhibition, most hits filed as inhibitors; 310,000 compounds, 3.5% hits; AID 1490;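 further: the enzyme is Sfp with the accession as filed and its product quenches rhodamine fluorescence; 0% = enzyme reaction without inhibitor and -100% = no enzyme wells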
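Compounds were incubated with enzyme (final 15 nM) for 15 min at room temperature before substrate addition started the reaction. Fluorescence at 525 nm excitation, 598 nm emission was recorded immediately and after 30 minutes.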
* hit, by the source's call; ? = inconclusive; nt = no result shown; ! = not confirmed by another sample; [ ] = another dose, or the depositor's remark. Only some compounds are listed: those with a hit (about 12% of all), similar ones and a draw of the others. The call rests on the fitted dose curve; in most records, active means well fitted curve in the direction sought with a large enough effect; inconclusive means small, poorly fitted or top-dose-only effect, or another doubt; inactive means no such curve, though single readings can be large; an effect the other way counts as inactive or inconclusive. Potency means the concentration at half of the fitted maximal effect.

SMILES | HP1b binding inh | PLK1 PBD block | BAZ2B inh | G9a inh | JMJD2A Tudor inh | Sfp inh
COC(=O)c1ccc(Nc2ncnc3c2cnn3C)cc1 | -11% | nt | 0% | -2%[59 µM] | -11% | nt
Cc1oc2c(cc(NS(=O)(=O)c3ccc(C(C)C)cc3)c3ccccc32)c1C(=O)O | -14% | 19µM* | 50µM*! | 50µM*! | ? | -8%
COc1ccc(N2CCN(CCCNC(=O)C3CCC(CNc4nc(=S)[nH]c5ccccc45)CC3)CC2)cc1 (stereo not given) | 6% | -9% | ? | ? | -25% | 12%
COC(=O)c1ccc(NS(=O)(=O)c2ccc3[nH]c4c(c3c2)CCCCC4)cc1 | -10% | nt | -15%[57.1 µM] | ? | ? | nt
S=c1[nH]nc(-c2ccc(Br)cc2)n1Cc1ccco1 | -17% | -28% | ? | 0.4µM* | 56µM* | -14%
CCOc1ccc(C(=O)N/N=C/c2cc(Cl)ccc2[N+](=O)[O-])cc1 | -11% | 0% | 56µM* | -45%[59 µM] | ? | -11%
Cc1ccc(C(=O)CSc2ccccn2)cc1 | 25% | 19µM* | 11% | 8.9µM* | 8% | 50µM*
S=C(c1ccc(Br)cc1)N1CCCC1 | 11% | ? | -4% | 45µM* | 0% | -11%
COC1=CC(=O)C(O)=C(CCCCCCC/C=C/CCCCCCCC2=C(O)C(=O)C=C(OC)C2=O)C1=O | ? | 19µM* | nt | nt | 45µM* | nt
C/C=C/c1ccc(OCCCNCC(C)O)c(OC)c1 (stereo not given) | 25% | -10% | -2% | 0%[12.7 µM] | -26% | 15%
Cc1c(C(=O)Nc2ccc(Cl)cc2)c2ccccn2c1CCc1ccncc1 | 19% | -10% | -33% | 14µM* | -21% | -7%
Cn1ncc2c(NCCc3ccccc3)nc(Cl)nc21 | 33% | 2% | nt | nt | 0% | nt
CSc1ccc(-c2nc3cnccn3c2Nc2ccc3c(c2)OCO3)cc1 | 45µM* | -6% | 11µM* | 45µM* | ? | ?
Cc1cccc(NC(=O)c2cc(S(=O)(=O)NCc3ccc4c(c3)OCO4)ccc2F)c1C | 20% | nt | 0% | -26%[59 µM] | -15% | nt
O=C(CN1CCN(c2ccccc2)CC1)Nc1ccc2c(c1)OCCO2 | 2% | -1% | -18% | -8% | -24% | 16%
CCOC(=O)C1=C(CN2CCN(c3ccc(OC)cc3)CC2)NC(=O)NC1c1ccc(OC)cc1 (stereo not given) | -38% | nt | 40µM* | 11µM* | 56µM* | nt
CCC(=O)NC(=S)Nc1ccccc1C(=O)OC | 19% | -12% | 5% | ? | -12% | 0%
CCn1ccc2cc(S(=O)(=O)N3CCCN(C(=O)NCC(C)C)CC3)ccc21 | 24%[57 µM] | nt | 5% | 5%[59 µM] | -2% | nt
CC(C)CC(C(=O)OCC(=O)c1c(N)n(C)c(=O)n(C)c1=O)N1C(=O)c2ccccc2C1=O (stereo not given) | 18% | -2% | -29% | 11µM* | -31% | -17%
C#CCCc1cocc1/C=[N+](\[O-])c1ccc(C(=O)OCC)cc1 | 20% | -16% | -3% | 11%[0.501 µM] | -34% | nt
Cc1cc(NC(=O)CSc2nnc(CNc3cccc(C(F)(F)F)c3)n2Cc2ccco2)no1 | 12% | -1% | -4% | 21% | -8% | -8%
Fc1ccc(OCCCCCN2CCCC2)cc1 | 24% | -4% | 2% | 3%[59 µM] | -12% | 6%
Cn1ccsc1=NC(=O)c1ccc([N+](=O)[O-])o1 | ? | -25% | -30% | ? | 56µM* | 9%
Cc1ccc(CNc2ncnc3ccc(-c4ccc5c(c4)OCO5)cc23)o1 | nt | nt | nt | nt | 45µM* | nt
CCc1ccc(NC(=O)Cn2cc(S(=O)(=O)c3ccc(F)cc3)c(=O)c3cc(OC)ccc32)cc1 | 53% | nt | 4% | -4%[59 µM] | 2% | nt
COc1ccccc1CNc1nc(-c2ccc(C(=O)N(C)C)cc2)nc2ccccc12 | nt | nt | nt | 5%[0.501 µM] | nt | -11%
Cc1c(Cl)cccc1NC(=O)Cn1cc(C(=O)C2CCCCC2)c2ccccc21 | 23% | nt | -1% | 3%[59 µM] | -1% | nt
OC(c1ccccc1)(c1ccccc1)c1ccn[nH]1 | 35% | -5% | -5% | -16%[2.33 µM] | -17% | nt
O=[N+]([O-])c1cc2c(cc1CN1CCN(CCOCCO)CC1)OCO2 | 29% | -15% | ? | 79µM* | ? | 79µM*
CC1CCCCN1Cc1c(O)ccc2c(=O)c(-c3ccc(Cl)cc3)c(C(F)(F)F)oc12 (stereo not given) | 27% | nt | 1% | -27%[59 µM] | -16% | nt
